Measured values as given in paper PMC7862700, “An all-to-all approach to the identification of sequence-specific readers for epigenetic DNA modifications on cytosine”.

Columns and labels:
Test in all cases: DAPPL (digital affinity profiling via proximity ligation, sequencing); 10 mM Tris-HCl pH 7.5, 50 mM NaCl, 1 mM DTT, 4% glycerol, room temperature, 30 min; GST-TFs on glutathione beads, 16-mer random dsDNA library, 0.1% formaldehyde crosslink after washing; high values mean tight binding
Settings in all cases: protein: recombinant; tags: N-terminal GST; dsDNA, one strand shown
GABPA = molecular target: T1, GABPA (Homo sapiens, UniProt Q06546 1-454)
T1 sequence: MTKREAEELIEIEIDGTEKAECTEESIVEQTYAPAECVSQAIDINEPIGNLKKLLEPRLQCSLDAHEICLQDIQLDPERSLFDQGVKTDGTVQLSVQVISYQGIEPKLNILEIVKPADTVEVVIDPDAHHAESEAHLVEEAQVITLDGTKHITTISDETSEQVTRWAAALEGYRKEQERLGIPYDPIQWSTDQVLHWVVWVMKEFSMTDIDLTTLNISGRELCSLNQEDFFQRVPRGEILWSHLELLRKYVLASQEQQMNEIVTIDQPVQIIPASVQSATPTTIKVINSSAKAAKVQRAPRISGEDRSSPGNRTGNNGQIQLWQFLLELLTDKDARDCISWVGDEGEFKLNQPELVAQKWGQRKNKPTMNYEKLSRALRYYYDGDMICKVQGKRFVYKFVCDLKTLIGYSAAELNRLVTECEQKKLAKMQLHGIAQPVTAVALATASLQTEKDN
Summary of the method: (§1)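 Beads coated with glutathione captured GST-fused human transcription factors that had been expressed in yeast, and the factors were then given DNA barcodes and pooled with a tag-only sample. The pools were incubated with 200 nmole of a random double-stranded 16-mer DNA library in Tris/NaCl/DTT/glycerol buffer for 30 min at room temperature, washed, crosslinked with 0.1% formaldehyde and proximity-ligated with BsaI/T4 ligase at 37 °C for 1 h. PCR amplification and Illumina NextSeq500 sequencing came last. Binding signal is each hexamer's read frequency for a factor divided by its frequency for the tag-only sample.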

ELF1 = ELF1 (Homo sapiens, UniProt P32519 1-619)
ELF1, sequence (P32519 whole entry): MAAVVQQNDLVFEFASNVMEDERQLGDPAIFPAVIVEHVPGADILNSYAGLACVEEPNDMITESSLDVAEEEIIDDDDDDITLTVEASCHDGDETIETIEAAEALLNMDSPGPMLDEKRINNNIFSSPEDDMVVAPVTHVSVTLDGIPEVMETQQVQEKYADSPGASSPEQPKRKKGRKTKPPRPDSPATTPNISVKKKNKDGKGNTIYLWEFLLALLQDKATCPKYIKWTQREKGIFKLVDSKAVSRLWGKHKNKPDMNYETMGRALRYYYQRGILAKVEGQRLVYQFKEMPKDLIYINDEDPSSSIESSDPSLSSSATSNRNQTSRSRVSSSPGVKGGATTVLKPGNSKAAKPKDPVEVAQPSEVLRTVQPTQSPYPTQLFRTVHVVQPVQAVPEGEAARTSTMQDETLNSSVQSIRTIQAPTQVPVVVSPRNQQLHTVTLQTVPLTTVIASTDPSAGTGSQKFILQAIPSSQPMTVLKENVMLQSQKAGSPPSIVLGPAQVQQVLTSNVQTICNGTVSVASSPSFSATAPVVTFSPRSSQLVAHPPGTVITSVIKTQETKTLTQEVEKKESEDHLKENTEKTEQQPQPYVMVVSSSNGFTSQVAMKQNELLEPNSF
Summary of the method: as §1

EHF = molecular target: T2, EHF (Homo sapiens, UniProt Q9NZC4 1-300)
T2 sequence: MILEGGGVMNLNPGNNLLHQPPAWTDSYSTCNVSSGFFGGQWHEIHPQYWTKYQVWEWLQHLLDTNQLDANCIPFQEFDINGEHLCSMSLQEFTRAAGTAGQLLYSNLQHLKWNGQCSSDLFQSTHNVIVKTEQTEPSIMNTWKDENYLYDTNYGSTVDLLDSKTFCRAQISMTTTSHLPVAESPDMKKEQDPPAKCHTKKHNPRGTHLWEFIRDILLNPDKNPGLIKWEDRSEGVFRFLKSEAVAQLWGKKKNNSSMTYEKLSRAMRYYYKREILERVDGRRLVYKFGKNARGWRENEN
Summary of the method: as §1

SPIC = molecular target: T3, SPIC (Homo sapiens, UniProt Q8N5J4 1-248)
T3 sequence: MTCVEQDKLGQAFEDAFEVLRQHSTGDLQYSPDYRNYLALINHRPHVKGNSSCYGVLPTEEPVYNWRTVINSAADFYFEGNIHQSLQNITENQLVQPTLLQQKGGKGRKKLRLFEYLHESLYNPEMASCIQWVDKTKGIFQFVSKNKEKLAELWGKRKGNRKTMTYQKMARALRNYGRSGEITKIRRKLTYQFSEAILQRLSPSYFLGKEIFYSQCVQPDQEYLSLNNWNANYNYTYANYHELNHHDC
Summary of the method: as §1

ELF4 = ELF4 (Homo sapiens, UniProt Q99607 1-663)
ELF4, sequence (Q99607 whole entry): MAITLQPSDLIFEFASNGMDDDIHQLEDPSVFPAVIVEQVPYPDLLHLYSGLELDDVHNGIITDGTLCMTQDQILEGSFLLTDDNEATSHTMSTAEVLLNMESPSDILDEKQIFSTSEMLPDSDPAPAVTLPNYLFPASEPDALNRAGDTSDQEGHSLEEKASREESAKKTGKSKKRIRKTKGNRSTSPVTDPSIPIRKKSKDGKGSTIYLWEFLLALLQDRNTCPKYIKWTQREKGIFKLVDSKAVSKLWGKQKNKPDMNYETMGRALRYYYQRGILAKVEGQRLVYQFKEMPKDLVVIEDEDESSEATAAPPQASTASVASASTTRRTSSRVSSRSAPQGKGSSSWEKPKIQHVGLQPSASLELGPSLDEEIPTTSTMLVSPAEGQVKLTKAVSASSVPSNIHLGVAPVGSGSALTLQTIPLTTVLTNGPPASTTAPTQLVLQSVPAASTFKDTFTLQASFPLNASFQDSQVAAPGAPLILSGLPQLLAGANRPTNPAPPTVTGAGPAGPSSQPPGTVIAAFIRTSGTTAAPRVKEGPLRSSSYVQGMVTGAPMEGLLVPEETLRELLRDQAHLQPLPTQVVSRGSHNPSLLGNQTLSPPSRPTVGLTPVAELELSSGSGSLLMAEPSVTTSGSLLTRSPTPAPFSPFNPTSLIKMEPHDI
Summary of the method: as §1

ELK4 = molecular target: T4, ELK4 (Homo sapiens, UniProt P28324-2 1-405)
T4 sequence: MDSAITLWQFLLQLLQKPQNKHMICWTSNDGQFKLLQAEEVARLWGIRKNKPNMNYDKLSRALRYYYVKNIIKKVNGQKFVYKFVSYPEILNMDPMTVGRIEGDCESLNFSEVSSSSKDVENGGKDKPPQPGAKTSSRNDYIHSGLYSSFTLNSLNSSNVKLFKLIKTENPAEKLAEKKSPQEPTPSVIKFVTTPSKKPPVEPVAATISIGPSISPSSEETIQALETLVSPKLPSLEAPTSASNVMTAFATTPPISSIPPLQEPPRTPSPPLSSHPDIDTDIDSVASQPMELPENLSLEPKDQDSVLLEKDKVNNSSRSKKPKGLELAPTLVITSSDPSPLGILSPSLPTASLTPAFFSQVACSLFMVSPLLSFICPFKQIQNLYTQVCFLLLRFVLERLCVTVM
Summary of the method: as §1

ELF3 = molecular target: T5, ELF3 (Homo sapiens, UniProt P78545 1-371)
T5 sequence: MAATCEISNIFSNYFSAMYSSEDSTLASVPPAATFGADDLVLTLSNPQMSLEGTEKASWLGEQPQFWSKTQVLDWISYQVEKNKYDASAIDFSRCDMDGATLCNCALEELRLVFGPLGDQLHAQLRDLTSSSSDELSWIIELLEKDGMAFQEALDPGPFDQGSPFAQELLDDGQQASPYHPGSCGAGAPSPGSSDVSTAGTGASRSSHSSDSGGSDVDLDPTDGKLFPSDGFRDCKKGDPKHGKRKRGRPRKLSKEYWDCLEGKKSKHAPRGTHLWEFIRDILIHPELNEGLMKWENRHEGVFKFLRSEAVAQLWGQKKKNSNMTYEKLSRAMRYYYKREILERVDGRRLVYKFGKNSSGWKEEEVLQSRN
Summary of the method: as §1

ERF = molecular target: T6, ERF (Homo sapiens, UniProt P50548 1-548)
T6 sequence: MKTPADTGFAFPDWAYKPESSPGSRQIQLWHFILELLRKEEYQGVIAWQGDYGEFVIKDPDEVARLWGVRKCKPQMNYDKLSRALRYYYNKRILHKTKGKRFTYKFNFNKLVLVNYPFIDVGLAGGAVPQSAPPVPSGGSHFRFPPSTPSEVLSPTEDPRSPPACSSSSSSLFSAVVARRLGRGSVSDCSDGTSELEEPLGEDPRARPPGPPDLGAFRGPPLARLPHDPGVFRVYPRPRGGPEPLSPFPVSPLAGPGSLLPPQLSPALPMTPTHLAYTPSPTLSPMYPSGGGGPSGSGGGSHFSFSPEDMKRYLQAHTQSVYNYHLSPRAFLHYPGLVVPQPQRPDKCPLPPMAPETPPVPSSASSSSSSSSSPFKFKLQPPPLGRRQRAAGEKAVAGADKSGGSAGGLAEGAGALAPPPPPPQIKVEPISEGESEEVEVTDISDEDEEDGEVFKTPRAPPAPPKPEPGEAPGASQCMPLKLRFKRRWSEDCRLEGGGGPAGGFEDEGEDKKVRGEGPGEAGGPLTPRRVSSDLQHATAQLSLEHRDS
Summary of the method: as §1

ETV3L = molecular target: T7, ETV3L (Homo sapiens, UniProt Q6ZN32 1-361)
T7 sequence: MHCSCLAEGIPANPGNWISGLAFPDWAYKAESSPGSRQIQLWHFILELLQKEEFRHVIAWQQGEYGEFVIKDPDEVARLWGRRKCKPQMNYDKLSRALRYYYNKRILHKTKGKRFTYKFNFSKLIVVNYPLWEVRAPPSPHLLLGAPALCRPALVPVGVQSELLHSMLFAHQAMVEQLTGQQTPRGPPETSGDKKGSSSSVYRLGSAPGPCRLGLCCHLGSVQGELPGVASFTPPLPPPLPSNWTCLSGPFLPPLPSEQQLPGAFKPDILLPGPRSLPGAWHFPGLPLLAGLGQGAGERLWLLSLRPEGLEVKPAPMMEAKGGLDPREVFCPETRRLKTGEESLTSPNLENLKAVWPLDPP
Summary of the method: as §1

ETS2 = molecular target: T8, ETS2 (Homo sapiens, UniProt P15036 1-469)
T8 sequence: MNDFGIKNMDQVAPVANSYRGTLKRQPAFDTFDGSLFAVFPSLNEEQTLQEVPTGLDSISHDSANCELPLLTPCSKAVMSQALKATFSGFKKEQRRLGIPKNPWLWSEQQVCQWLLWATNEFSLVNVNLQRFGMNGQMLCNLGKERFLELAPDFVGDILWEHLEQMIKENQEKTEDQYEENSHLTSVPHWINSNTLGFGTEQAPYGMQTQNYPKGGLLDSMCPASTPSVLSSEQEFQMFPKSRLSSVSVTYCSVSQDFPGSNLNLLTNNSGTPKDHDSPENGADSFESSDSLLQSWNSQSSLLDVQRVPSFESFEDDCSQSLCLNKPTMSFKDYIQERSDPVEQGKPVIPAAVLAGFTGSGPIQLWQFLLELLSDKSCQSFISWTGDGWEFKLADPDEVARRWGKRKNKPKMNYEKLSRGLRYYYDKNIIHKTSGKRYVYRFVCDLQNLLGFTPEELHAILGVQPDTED
Summary of the method: as §1

ETV7 = molecular target: T9, ETV7 (Homo sapiens, UniProt Q9Y603 1-341)
T9 sequence: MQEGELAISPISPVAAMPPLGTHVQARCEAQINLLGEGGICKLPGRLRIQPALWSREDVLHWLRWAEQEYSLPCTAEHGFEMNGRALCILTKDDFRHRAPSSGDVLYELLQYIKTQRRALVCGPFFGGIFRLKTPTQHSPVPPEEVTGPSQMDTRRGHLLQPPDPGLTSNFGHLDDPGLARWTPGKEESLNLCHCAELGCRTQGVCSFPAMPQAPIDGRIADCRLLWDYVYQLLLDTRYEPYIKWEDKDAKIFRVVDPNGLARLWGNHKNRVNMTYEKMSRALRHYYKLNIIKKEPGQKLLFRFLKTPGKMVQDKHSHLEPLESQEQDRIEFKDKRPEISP
Summary of the method: as §1

ETV6 = ETV6 (Homo sapiens, UniProt P41212 1-452)
ETV6, sequence (P41212 whole entry): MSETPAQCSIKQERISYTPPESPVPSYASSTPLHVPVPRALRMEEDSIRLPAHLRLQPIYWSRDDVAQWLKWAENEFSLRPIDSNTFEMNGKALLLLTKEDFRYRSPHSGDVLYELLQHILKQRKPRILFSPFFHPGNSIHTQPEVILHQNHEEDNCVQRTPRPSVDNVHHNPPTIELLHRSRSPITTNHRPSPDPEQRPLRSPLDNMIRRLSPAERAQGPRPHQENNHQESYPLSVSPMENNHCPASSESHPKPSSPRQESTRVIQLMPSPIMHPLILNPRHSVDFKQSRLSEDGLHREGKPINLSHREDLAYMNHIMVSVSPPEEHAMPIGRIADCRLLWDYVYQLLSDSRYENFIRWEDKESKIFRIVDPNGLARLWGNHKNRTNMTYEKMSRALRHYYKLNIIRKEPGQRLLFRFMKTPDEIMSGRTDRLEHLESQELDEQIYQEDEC
Summary of the method: as §1

In the case of ACCTAG, the binding signal (GABPA) is reported as 1.14 fold enrichment (6-mer frequency, TF over GST control), the binding signal (ELF1) is reported as 1.06 fold enrichment (6-mer frequency, TF over GST control) and the binding signal (EHF) is reported as 1.04 fold enrichment (6-mer frequency, TF over GST control). The binding signal (SPIC) was 1.01 fold enrichment (6-mer frequency, TF over GST control), the binding signal (ELF4) was 1.06 fold enrichment (6-mer frequency, TF over GST control) and the binding signal (ELK4) was 1.08 fold enrichment (6-mer frequency, TF over GST control). The binding signal (ELF3) was 1.02 fold enrichment (6-mer frequency, TF over GST control), the binding signal (ERF) was 1.06 fold enrichment (6-mer frequency, TF over GST control) and the binding signal (ETV3L) was 1.05 fold enrichment (6-mer frequency, TF over GST control). The binding signal (ETS2) was 1.06 fold enrichment (6-mer frequency, TF over GST control), the binding signal (ETV7) was 1.11 fold enrichment (6-mer frequency, TF over GST control) and the binding signal (ETV6) was 1.02 fold enrichment (6-mer frequency, TF over GST control).
